Here are results for 33 compounds from PubChem BioAssay (NCATS).

Molecules are shown by their SMILES. Results filed as inconclusive are left out. A number with no mark means an inactive call. Active and inactive are the calls of the source. Unless noted, calls come from the whole dose curve. Peptide text beside a SMILES is read from it.

Assay [1] can be described thus: qHTS for Inhibitors of the Functional Ribonucleoprotein Complex (vRNP) of Lassa (LASV) Arenavirus: LASV Primary Screen - GLuc reporter signal (AID 1347082; calls by dose curve; tested in HEK293 reporter line; note: nearly all actives have a fitted effect of over 60% in size; for activity change, negative = inhibition: series mostly up to about 57 µM). (Quantitative high-throughput screening tests each substance at several concentrations.)
Assay [2] is described as follows: qHTS for Inhibitors of the Functional Ribonucleoprotein Complex (vRNP) of Lassa (LASV) Arenavirus: Viability assay - alamar blue signal for LASV Primary Screen (AID 1347083; calls by dose curve; tested in HEK293 reporter line; note: nearly all actives have a fitted effect of over 80% in size; for activity change, negative = reduced viability: series mostly up to about 57 µM).
Assay [3] can be described thus: qHTS for Inhibitors of the Functional Ribonucleoprotein Complex (vRNP) of Lymphocytic Choriomeningitis Arenaviruses (LCMV): Viability assay - alamar blue signal for LCMV Primary Screen (AID 1347085; calls by dose curve; tested in HEK293 reporter line; note: nearly all actives have a fitted effect of over 80% in size; for activity change, negative = lower viability: series mostly up to about 57 µM).
Assay [4] deals with Nucleoprotein (Lymphocytic choriomeningitis virus (strain Armstrong)) (UniProt P09992). Description: qHTS for Inhibitors of the Functional Ribonucleoprotein Complex (vRNP) of Lymphocytic Choriomeningitis Arenaviruses (LCMV): LCMV Primary Screen - GLuc reporter signal (AID 1347086). For activity change, negative = inhibition: series mostly up to about 57 µM. Note: nearly all actives have a fitted effect of over 70% in size.
% is set by controls: 0 for no effect and ±100 for the full control effect; potency is the fitted concentration of half-maximal effect.

Chain of Nucleoprotein (Lymphocytic choriomeningitis virus (strain Armstrong)) (P09992 whole entry, looked up): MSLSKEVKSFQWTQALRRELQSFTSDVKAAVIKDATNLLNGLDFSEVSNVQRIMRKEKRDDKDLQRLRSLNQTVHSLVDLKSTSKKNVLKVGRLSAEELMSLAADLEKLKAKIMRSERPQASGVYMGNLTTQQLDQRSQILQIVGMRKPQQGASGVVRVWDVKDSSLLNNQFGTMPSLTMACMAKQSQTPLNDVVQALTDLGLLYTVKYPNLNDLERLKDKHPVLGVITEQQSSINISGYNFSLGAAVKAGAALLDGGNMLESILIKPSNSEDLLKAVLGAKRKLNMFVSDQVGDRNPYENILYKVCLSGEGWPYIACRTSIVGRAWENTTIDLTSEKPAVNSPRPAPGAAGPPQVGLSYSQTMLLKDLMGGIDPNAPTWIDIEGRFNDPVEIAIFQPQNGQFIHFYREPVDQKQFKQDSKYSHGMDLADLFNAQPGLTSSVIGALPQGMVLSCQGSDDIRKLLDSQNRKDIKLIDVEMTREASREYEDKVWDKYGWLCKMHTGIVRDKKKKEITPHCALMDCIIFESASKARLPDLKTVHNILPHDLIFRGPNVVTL

With `CCc1oc2ccccc2c1C(=O)c1cc(I)c(O)c(I)c1`, the Potency result in assay [1], in assay [2], in assay [3] and in assay [4] was “inactive” each time.

For `COc1ccc2c(c1)CCCC2=O`, the Potency result in assay [1], in assay [2], in assay [3] and in assay [4] was “inactive” each time.

For `COc1ccc(C(=O)c2ccccc2O)c(O)c1`, the Potency result in assay [1], in assay [2], in assay [3] and in assay [4] was “inactive” throughout.

Consider `Cc1nc2c([nH]1)c(=O)n(C)c(=O)n2Cc1ccco1`, for which the Potency entry in assay [1], in assay [2], in assay [3] and in assay [4] was “inactive” in each case.

Regarding `Cc1ccc(-c2ncc(Cl)cc2-c2ccc(S(C)(=O)=O)cc2)cn1`, the Potency result in assay [1], in assay [2], in assay [3] and in assay [4] was “inactive” throughout.

As to `Cc1ccc(O)c2ncccc12`, the Potency entry in assay [1], in assay [2], in assay [3] and in assay [4] was “inactive” in each case.

For the compound `CCN1CCC[C@H]1CNC(=O)c1cc(S(N)(=O)=O)ccc1OC`, the Potency entry in assay [1], in assay [2], in assay [3] and in assay [4] was “inactive” in each case.

As for `CCCCCCCCCCOc1cc2c(=O)c(C(=O)OCC)c[nH]c2cc1OCC`, the activity change, negative = inhibition in assay [1] was -8.32% [at 5.82 µM]; in assay [4], 13.4% [at 5.82 µM]. The activity change, negative = reduced viability in assay [2] was 1.68% [at 5.82 µM]. For the same compound, the activity change, negative = lower viability in assay [3] was 5.24% [at 5.82 µM].

Regarding `CCO[C@H](Cc1ccc(OCCc2ccc(OS(C)(=O)=O)cc2)cc1)C(=O)O`, the Potency entry in assay [1], in assay [2], in assay [3] and in assay [4] was “inactive” throughout.

In the case of `CC(C)CCCC(C)NCCC(C)C` (configuration not stated), the Potency result in assay [1], in assay [2], in assay [3] and in assay [4] was “inactive” in each case.

For `CC(=O)c1cc2ccccc2s1`, the Potency entry in assay [1], in assay [2], in assay [3] and in assay [4] was “inactive” throughout.

Consider `CCCCC(=O)OCC(=O)[C@H]1[C@H](C)C[C@H]2[C@@H]3C[C@H](F)C4=CC(=O)C=C[C@]4(C)[C@@]3(F)[C@@H](O)C[C@@]21C`, for which the Potency result in assay [1], in assay [2], in assay [3] and in assay [4] was “inactive” in each case.

In the case of `N[C@@H](Cc1cc(I)c(Oc2ccc(O)c(I)c2)c(I)c1)C(=O)O`, the Potency result in assay [1], in assay [2], in assay [3] and in assay [4] was “inactive” in each case.

`O=C(O)CCCCC(=O)O`: the Potency result in assay [1], in assay [2], in assay [3] and in assay [4] was “inactive” throughout.

Turning to `CCN[C@H]1CN(CCCOC)S(=O)(=O)c2sc(S(N)(=O)=O)cc21`, the Potency result in assay [1], in assay [2], in assay [3] and in assay [4] was “inactive” throughout.

In the case of `COc1ccc2cc1Oc1cc3c(cc1OC)CC[N+](C)(C)[C@H]3Cc1ccc(cc1)Oc1c(OC)c(OC)cc3c1[C@@H](C2)[N+](C)(C)CC3`, the Potency result in assay [1], in assay [2], in assay [3] and in assay [4] was “inactive” in each case.

For `NC(CO)(CO)CO`, the Potency result in assay [1], in assay [2], in assay [3] and in assay [4] was “inactive” in each case.

Regarding `CCN1CCC[C@H]1CNC(=O)c1c(OC)ccc(Br)c1OC`, the Potency entry in assay [1], in assay [2], in assay [3] and in assay [4] was “inactive” each time.

Consider `C/C=C1\[C@H]2C=C(C)C[C@]1(N)c1ccc(=O)[nH]c1C2`, for which the Potency entry in assay [1], in assay [2], in assay [3] and in assay [4] was “inactive” in each case.

Take `COc1cccc2c1C(=O)c1c(O)c3c(c(O)c1C2=O)C[C@@](O)(C(C)=O)C[C@H]3O[C@H]1C[C@H](N)[C@H](O)[C@H](C)O1`: the Potency in assay [1] was 1220 nM (active); in assay [2], 153 nM (active); in assay [3] it was 153 nM (active); in assay [4], 273 nM (active).

On to `O=C(O)[C@@H](O)[C@H](O)[C@H](O)[C@@H](O)C(=O)O`, for which the Potency result in assay [1], in assay [2], in assay [3] and in assay [4] was “inactive” in each case.

Regarding `CCS(=O)(=O)CCn1c([N+](=O)[O-])cnc1C`, the Potency result in assay [1], in assay [2], in assay [3] and in assay [4] was “inactive” in each case.

For `CC(=O)OCC(=O)[C@@]1(O)[C@H](C)C[C@H]2[C@@H]3CCC4=CC(=O)C=C[C@]4(C)[C@@]3(F)[C@@H](O)C[C@@]21C`, the Potency entry in assay [1], in assay [2], in assay [3] and in assay [4] was “inactive” throughout.

As to `CC(=O)N(CC(O)CO)c1c(I)c(C(=O)NCCO)c(I)c(C(=O)NCC(O)CO)c1I` (configuration not stated), the Potency result in assay [1], in assay [2], in assay [3] and in assay [4] was “inactive” each time.

For the compound `O=C(NCC(O)CO)c1c(I)c(C(=O)NCC(O)CO)c(I)c(N(CCO)C(=O)CO)c1I` (configuration not stated), the Potency entry in assay [1], in assay [2], in assay [3] and in assay [4] was “inactive” in each case.

In the case of `CCNC(=O)[C@@H]1CCCN1C(=O)[C@H](CCCN=C(N)N)NC(=O)[C@H](CC(C)C)NC(=O)CNC(=O)[C@H](Cc1ccc(O)cc1)NC(=O)[C@H](CO)NC(=O)[C@H](Cc1c[nH]c2ccccc12)NC(=O)[C@H](Cc1cnc[nH]1)NC(=O)[C@@H]1CCC(=O)N1` (HELM PEPTIDE1{[Glp].H.W.S.Y.G.L.R.P.[CCN[*:1]]}$$$$V2.0), the Potency result in assay [1], in assay [2], in assay [3] and in assay [4] was “inactive” throughout.

For the compound `N#CC1(c2ccc(F)cc2)CCC(=O)CC1`, the Potency result in assay [1], in assay [2], in assay [3] and in assay [4] was “inactive” each time.

`NC(=O)CC[C@@H]1NC(=O)[C@H](Cc2ccccc2)NC(=O)[C@H](Cc2ccc(O)cc2)NC(=O)CCSSC[C@@H](C(=O)N2CCC[C@H]2C(=O)N[C@@H](CCCN=C(N)N)C(=O)NCC(N)=O)NC(=O)[C@H](CC(N)=O)NC1=O`: the Potency entry in assay [1], in assay [2], in assay [3] and in assay [4] was “inactive” each time.

Regarding `CC(N)CCCC(C)(C)O` (configuration not stated), the Potency entry in assay [1], in assay [2], in assay [3] and in assay [4] was “inactive” in each case.

For `CC(C)(Oc1ccc(Cl)cc1)C(=O)O`, the Potency entry in assay [1], in assay [2], in assay [3] and in assay [4] was “inactive” throughout.

Regarding `C[C@]12C=CC(=O)C=C1[C@@H](F)C[C@@H]1[C@@H]2[C@@H](O)C[C@@]2(C)[C@H]1CC[C@]2(O)C(=O)CO`, the Potency entry in assay [1], in assay [2], in assay [3] and in assay [4] was “inactive” each time.

Turning to `CC(O)CN(CCN(CC(C)O)CC(C)O)CC(C)O` (configuration not stated), the Potency result in assay [1], in assay [2], in assay [3] and in assay [4] was “inactive” throughout.

As to `NC(CS)C(=O)O` (configuration not stated), the Potency entry in assay [1], in assay [2], in assay [3] and in assay [4] was “inactive” each time.
